# Hits are enriched below; roughly 6% of the tested compounds scored in any of these assays.
# Tau fibril FP = qHTS for Inhibitors of Tau Fibril Formation, Fluorescence Polarization; K18 P301L tau heparin fibrillization, Alexa594 FP, 6 h; Potency, µM (top dose mostly 57.7 µM), inactives show at the top dose activity, negative = inhibition, most hits filed as inhibitors; AID 1468, 2008; Microtubule-associated protein tau (Homo sapiens), P10636; 280,000 compounds, 0.39% hits; note: potency is the fitted concentration of half-maximal effect; % is set by controls: 0 for no effect and ±100 for the full control effect; nearly all actives have a fitted effect of over 55% in size
# Target sequence (P10636 561-689 P618L limits assumed): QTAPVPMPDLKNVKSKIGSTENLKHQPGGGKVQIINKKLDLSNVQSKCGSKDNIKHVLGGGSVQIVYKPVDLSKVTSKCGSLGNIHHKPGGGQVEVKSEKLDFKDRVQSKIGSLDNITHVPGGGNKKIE
#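 Human tau K18 […] P301L fragment, 15 uM unlabeled plus 0.24 uM Alexa 594-labeled tau (final), with compound and 20 uM heparin in 100 mM sodium acetate pH 7; 6 hr at 37 C, then Alexa 594 FP read.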
# PLK1 PBD block = qHTS for Inhibitors of PLK1-PDB (polo-like kinase 1 - polo-box domain): Primary Screen; Plk1 PBD binding of FITC phosphopeptide, fluorescence polarization; Potency, µM, for inactives: max response, negative = inhibition, actives largely listed as inhibitors; 360,000 compounds, 2.8% hits; note: potency is the fitted concentration of half-maximal effect; series mostly up to about 57 µM; % is set by controls: 0 for no effect and ±100 for the full control effect; nearly all actives have a fitted effect of over 65% in size
# VDR inh = Inhibitors of the vitamin D receptor (VDR): qHTS; Vitamin D3 receptor (Homo sapiens), P11473; VDR-SRC2-3 peptide fluorescence polarization, 2 h; Potency, µM, for inactives: max response, negative = inhibition, most hits filed as inhibitors; 400,000 compounds, 0.93% hits; note: potency is the fitted concentration of half-maximal effect; % is set by controls: 0 for no effect and ±100 for the full control effect
#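 Fluorescence polarization assay measuring small-molecule disruption of VDR binding to the coregulator peptide SRC2-3. Compounds were pin-transferred (23 nl) into the reagent mix and incubated 2 h at room temperature before reading.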
# Tau fibril ThT = qHTS for Inhibitors of Tau Fibril Formation, Thioflavin T Binding. 270,000 compounds, 2.1% hits. recombinant tau K18 P301L, heparin-induced fibrillization, ThT fluorescence. Potency, µM (top dose mostly 57.4 µM), for the others: top-dose activity, negative = inhibition, most hits filed as inhibitors; note: potency is the fitted concentration of half-maximal effect; % is set by controls: 0 for no effect and ±100 for the full control effect; nearly all actives have a fitted effect of over 55% in size
#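 ThT emission at 510 nm, taken 1 hr after adding 30 uM dye, quantifies aggregates formed when 20 uM heparin acts on human tau K18 P301L for 6 hr at 37 C.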
# Tau fluor cs = Counterscreen qHTS for Inhibitors of Tau Fibril Formation, Fluorescence Polarization. 280,000 compounds, 0.93% hits. AID 1463, 2008. Potency, µM (titrated, usually from 57.7 µM), without a hit: at the top dose activity change, negative = decrease. tau K18 P301L Alexa594 fluorescence, heparin fibrillization; note: potency is the fitted concentration of half-maximal effect; % is set by controls: 0 for no effect and ±100 for the full control effect; nearly all actives have a fitted effect of over 55% in size
#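 Human tau K18 P301L (15 uM unlabeled, 0.24 uM Alexa 594-labeled) in 100 mM sodium acetate pH 7 with 20 uM heparin, 6 hr at 37 C. ThT 30 uM added, 1 hr ambient; Alexa 594 FP and total fluorescence read at 555/632 nm.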
# Sfp inh = qHTS Assay for Inhibitors of Bacillus subtilis Sfp phosphopantetheinyl transferase (PPTase). 4'-phosphopantetheinyl transferase ffp (Bacillus subtilis), Q9F4F7. 310,000 compounds, 3.5% hits. Potency, µM, inactives show largest response in the series, negative = inhibition, actives largely listed as inhibitors. AID 1490, 2009. Biochemical Sfp PPTase activity, qHTS;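 note: the enzyme is Sfp with the accession as filed and its product quenches rhodamine fluorescence; potency is the fitted concentration of half-maximal effect; 0% = enzyme reaction without inhibitor and -100% = no enzyme wells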
#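 Sfp 15 nM + cpd, 15 min RT; start w/ rhodamine-CoA 5 uM, BHQ-2-YbbR 12.5 uM (final); 50 mM Hepes pH 7.6, 10 mM MgCl2, 0.01% NP-40, 0.01% BSA; read 525/598 nm at 0 and 30 min.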
# Sfp PPTase conf = Confirmation qHTS Assay for Inhibitors of Bacillus subtilis Sfp phosphopantetheinyl transferase (PPTase); shares compounds with Sfp inh; Sfp PPTase enzymatic assay, qHTS titration; Potency, µM (series often up to 114 µM), without a hit: at the highest dose activity change, negative = inhibition, actives largely listed as inhibitors; 380 compounds, 79% hits; AID 2701, 2010;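 note: potency is the fitted concentration of half-maximal effect; plate controls were uninhibited Sfp reaction for no effect and no enzyme control for full effect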
# Target sequence (Q9F4F7 whole entry, looked up): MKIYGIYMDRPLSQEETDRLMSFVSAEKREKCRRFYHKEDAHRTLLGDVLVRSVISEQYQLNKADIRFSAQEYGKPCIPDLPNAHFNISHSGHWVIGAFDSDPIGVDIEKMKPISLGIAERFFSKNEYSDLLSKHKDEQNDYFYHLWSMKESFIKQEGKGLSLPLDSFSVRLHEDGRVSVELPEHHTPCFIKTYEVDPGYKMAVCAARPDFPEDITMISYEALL
# Sfp PPTase gel = Gel-Based Assay for Inhibitors of Bacillus subtilis Sfp phosphopantetheinyl transferase (PPTase); purified Sfp, gel-based phosphopantetheinylation read-out; shares compounds with Sfp inh; Potency, µM, actives largely listed as inhibitors; 210 compounds, 20% hits; AID 2707, 2010;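 active = potency below 100 µM; inconclusive = dose-dependent response but potency above 100 µM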;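 note: band intensities scaled against SCH202676 control wells before curve fitting; potency is an IC50 for inhibitors of Sfp transfer activity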
# VDR confirm = qHTS for Inhibitors of the vitamin D receptor (VDR): Hit Validation in Primary Screen | VDR-coactivator inhibition assay, qHTS confirmation | Potency, µM, most hits filed as inhibitors | shares compounds with VDR inh | 840 compounds, 89% hits | AID 602199, 2012; note: potency is the fitted concentration of half-maximal effect
# VDR FP fluor = qHTS for Inhibitors of the vitamin D receptor (VDR): Hit Validation using a Fluorescein Assay | shares compounds with VDR inh | VDR-coactivator binding, fluorescein fluorescence polarization | Potency, µM (titrated, usually from 57.1 µM), for inactives: at the top dose activity change, negative = inhibition, hits mostly inhibitors | 840 compounds, 48% hits | AID 602200, 2012; note: potency is the fitted concentration of half-maximal effect
# VDR bla = qHTS for Inhibitors of the vitamin D receptor (VDR): Hit Validation using a Beta-Lactamase Assay; shares compounds with VDR inh; VDR beta-lactamase reporter cells, FRET ratio; cells co-treated with VDR agonist LG190178; Potency, µM (top dose mostly 46.1 µM), for the others: at the top dose activity change, negative = inhibition, hits mostly inhibitors; 840 compounds, 23% hits; AID 602202, 2012; note: potency is the fitted concentration of half-maximal effect; % is set by controls: 0 for no effect and ±100 for the full control effect
# VDR viability = qHTS for Inhibitors of the vitamin D receptor (VDR): Hit Validation using a Cytotoxicity Assay. 840 compounds, 18% hits. Potency, µM (highest dose often 48.3 µM), without a hit: at the top dose activity change, negative = cytotoxicity, most hits filed as cytotoxic. shares compounds with VDR inh. cytotoxicity counter-screen, cell viability, qHTS. AID 602204, 2012;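 note: potency is the fitted concentration of half-maximal effect; plate controls were DMSO for no effect and high-concentration cycloheximide for full effect; nearly all actives have a fitted effect of over 75% in size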
# Active calls of the source: *; ? = inconclusive; · = no result given; ! = not active in a repeat; [ ] = dose if it differs, or a comment. Unless noted, calls come from the whole dose curve; as a rule, active = well fitted curve in the direction sought with a large enough effect; inconclusive = small, poorly fitted or top-dose-only effect, or another doubt; inactive = no such curve, though single readings can be large; an effect the other way counts as inactive or inconclusive.
SMILES,Tau fibril FP,PLK1 PBD block,VDR inh,Tau fibril ThT,Tau fluor cs,Sfp inh,Sfp PPTase conf,VDR confirm,VDR FP fluor,VDR bla,VDR viability,others
COC(=O)[C@@H]1CC[C@H](C)[C@@H](c2ccc(C)cc2)N1C(=O)c1ccc(/C=N\OCC[C@@H]2C=C[C@H](OC(C)=O)[C@H](COC(C)=O)O2)cc1,5%[11.6 µM],·,·,0%[11.5 µM],2%[11.6 µM],-8%,·,·,·,·,·,
COc1ccc(NC(=O)Cc2ccc(Cl)c(Cl)c2)cn1,-7%,-14%,-15%,-5%,-22%,8%,·,·,·,·,·,
OC[C@@H]1CN(CCN2CCOCC2)C[C@H](n2cnc3c(NC4CCCC4)ncnc32)O1,·,-6%,·,·,·,·,·,·,·,·,·,
Oc1ccc(NCc2ccccc2OCc2ccccc2)cc1,13µM*!,0%,50µM*,14µM*,10µM*[quencher],25µM*,11µM*,14*,14µM*,6%,?,Sfp PPTase gel=?
CC1=NNC(=O)/C1=C\c1cn(-c2ccccc2)nc1-c1ccccc1,3%,6µM*,?,-1%,-1%,3.5µM*,42µM*,3.2*,3.2µM*,23µM*,19µM*,Sfp PPTase gel=19µM*
CCC(C)(C)n1nnnc1C(c1ccc(O)c(OC)c1)N1CCc2ccccc2C1 (stereo not given),7%,27µM*,?,?,2%,3.5µM*,5.9µM*,11*,28µM*,-2%,-7%,
CCN(CC)c1ccc(NC(=O)c2ccccc2)cc1S(=O)(=O)Nc1ccccc1OC,10%,1.9µM*,?,-10%,-11%,3.2µM*,6.6µM*,3.2*,3.2µM*,1%,-11%,
CCc1ccc(-n2nc(CO)c(C(=O)NCCc3ccccc3)n2)cc1,-7%,·,-3%,1%,-4%,·,·,·,·,·,·,
CCN(CC)S(=O)(=O)c1ccc2[nH]cc(C(=O)NCCN3CCCCCC3)c(=O)c2c1,0%,-5%,-11%,-5%,-12%,-3%,·,·,·,·,·,
O=C(Nc1ccccn1)c1sc2cc([N+](=O)[O-])ccc2c1Cl,·,2.7µM*,32µM*,·,·,6.3µM*,3.7µM*,3.4*,?,5%,-24%,

# Source: PubChem BioAssay (National Center for Advancing Translational Sciences (NCATS))
